High-throughput results deposited in PubChem BioAssay by National Center for Advancing Translational Sciences (NCATS).
Pin1 inh: human Pin1 inhibition; Pin1 FP peptide displacement, HiFluor488, 10 min; Potency, µM (series often up to 115 µM), inactives show at the highest dose activity, negative = inhibition, hits mostly inhibitors; 0.009% of 390,000 active; Q13526; AID 504891; active = well fitted inhibition curve with a large enough effect in the polarisation, with a control signal flat, not every such curve was filed as active; inconclusive = small, poorly fitted or top-dose-only effect, or effect the other way, or a change in a side signal; inactive = no such curve, though single readings can be large or run the other way; the % refers to the polarisation; also: potency is read from the fitted curve at half-maximal effect; % is scaled to controls: 0 for no effect and ±100 for the full control effect
Target sequence (Q13526 whole entry, looked up): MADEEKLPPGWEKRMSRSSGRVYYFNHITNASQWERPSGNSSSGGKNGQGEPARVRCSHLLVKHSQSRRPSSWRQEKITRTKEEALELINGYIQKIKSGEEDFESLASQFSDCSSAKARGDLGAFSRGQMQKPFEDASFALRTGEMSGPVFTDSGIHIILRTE
GRP78 ERSR act: inducers of ER stress response in human glioma cells; U87-MG GRP78 promoter luciferase reporter, 16 h; AID 602332; 0.02% of 420,000 active; Potency, µM, for the others: top-dose activation, most hits filed as activators; also: potency is read from the fitted curve at half-maximal effect; series mostly up to about 76 µM; % of control where 0% means no effect; nearly all actives have a fitted effect of over 35% in size
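Stably transfected U87-MG human glioma cells carrying a GRP78-based luminescent sensor were seeded at 1000 cells/well, pin-dosed with compounds and incubated 16 h. Luciferase reagent was then added, and end-point luminescence was read after 10 min at room temperature.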
Tb PGK inh: blocks T. brucei phosphoglycerate kinase | 0.043% of 380,000 active | PGK/GAPDH coupled, Kinase-Glo luminescence, 60 min | P07378 | Potency, µM (highest dose often 57.5 µM), for inactives: top-dose activity change, negative = inhibition, actives largely listed as inhibitors | AID 602233; also: potency is read from the fitted curve at half-maximal effect; % is scaled to controls: 0 for no effect and ±100 for the full control effect; nearly all actives have a fitted effect of over 60% in size
Target sequence (P07378 whole entry, looked up): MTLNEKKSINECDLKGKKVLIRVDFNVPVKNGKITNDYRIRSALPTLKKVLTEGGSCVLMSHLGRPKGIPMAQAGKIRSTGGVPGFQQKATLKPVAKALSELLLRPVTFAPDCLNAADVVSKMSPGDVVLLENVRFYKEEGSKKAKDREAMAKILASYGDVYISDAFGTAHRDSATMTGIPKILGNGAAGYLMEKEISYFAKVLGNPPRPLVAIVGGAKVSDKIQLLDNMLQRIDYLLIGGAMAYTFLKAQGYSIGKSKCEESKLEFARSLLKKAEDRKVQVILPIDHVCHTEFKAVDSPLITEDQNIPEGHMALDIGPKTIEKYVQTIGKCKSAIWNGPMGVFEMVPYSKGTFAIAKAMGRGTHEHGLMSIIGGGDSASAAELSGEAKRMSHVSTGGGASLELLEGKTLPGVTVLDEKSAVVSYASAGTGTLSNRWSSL
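Recombinant glycosomal PGK reaction used 1,3-bisphosphoglycerate generated in-well by GAPDH (100nM final) in 100mM TEA pH 7.6, 5mM MgCl2, 0.01% Tween-20. After 60 minutes at room temperature, ATP was read by Kinase-Glo Plus luminescence end-point.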
PI5P4K alpha inh: blocks human PI5P4K alpha kinase activity | P48426 | PI5P4Kalpha enzyme, ADP-Glo luminescence, 60 min; stronger effect = lower value | max response, % | 1.2% of 330,000 active; active = max response of -50% or lower; inconclusive = between -30% and -50%; inactive = -30% or higher; also: value at the top dose of about 77 µM; % is scaled to controls: 0 for no effect and ±100 for the full control effect
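Enzyme plus substrate dispensed, test compounds pinned in, then ATP (5 microM final) added. After 60 min at RT, ADP-Glo reagent 1 for 45 min and reagent 2 for 30 min preceded luminescence imaging.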
WRN helicase inh: blocks human WRN helicase | Q14191 | WRN helicase unwinding, fluorescent forked duplex, kinetic | Potency, µM (series often up to 114 µM), inactives show top-dose activity change, negative = inhibition, most hits filed as inhibitors | 0.46% of 360,000 active | AID 651768; also: potency is read from the fitted curve at half-maximal effect; % is scaled to controls: 0 for no effect and ±100 for the full control effect; nearly all actives have a fitted effect of over 55% in size
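Kinetic fluorescence helicase assay: unwinding of a quenched forked DNA duplex (100 nM final) with 2 mM ATP final raises red fluorescence (525/598 nm). Compounds sat 15 min at room temperature with 20 nM WRN beforehand.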
FEN1 inh: human FEN1 inhibition | P39748 | Recombinant FEN1 flap cleavage, fluorescence, 15 min | Potency, µM (doses to about 114 µM), without a hit: at the highest dose activity change, negative = inhibition, actives largely listed as inhibitors | 0.35% of 390,000 active | AID 588795; also: potency is read from the fitted curve at half-maximal effect; % is scaled to controls: 0 for no effect and ±100 for the full control effect; nearly all actives have a fitted effect of over 65% in size
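Steps: FEN1 (10 nM) dispensed; compound added by pin tool; 15 min at room temperature; substrate added to 50 nM final; reads at 0 min and 15 min; data normalized and fitted (four-parameter Hill).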
ADP-Glo interf: ADP-Glo luciferase interference, PI5P4K counter-screen. AID 743285. Potency, µM (top dose mostly 76.9 µM), inactives show at the highest dose activity change, negative = inhibition, usual class: inhibitors. 1,100 tested, under 10 active. shares compounds with PI5P4K alpha inh. ADP-Glo detection counter-screen, luciferase luminescence, no enzyme
* = called active by the depositor; i = inactive; ? = inconclusive; · = no result given; [ ] = dose if it differs, or a comment. This is a sample that favours compounds with a hit; in the whole collection about 1.3% have one here. Unless noted, calls follow the shape of the dose curve; as a rule, active = well fitted curve in the direction sought with a large enough effect; inconclusive = small, poorly fitted or top-dose-only effect, or another doubt; inactive = no such curve, though single readings can be large; an effect the other way counts as inactive or inconclusive.

SMILES	Pin1 inh	GRP78 ERSR act	Tb PGK inh	PI5P4K alpha inh	WRN helicase inh	FEN1 inh	ADP-Glo interf
COc1cc(OC)c(C2CC(=O)N3CN(c4ccccc4)CSC3=C2C#N)cc1OC (stereo not given)	-5.7%	-2.4%	i	·	-35.0%	-1.0%	·
Cc1c(-c2cc(C(=O)O)on2)cnn1C	-11.7%	0.9%	-2.9%	-50.8*	3.2%	-4.3%	-10.4%
Cc1ccc(Cl)cc1N1CCN(S(=O)(=O)c2ccc3[nH]c(=O)c(=O)[nH]c3c2)CC1	?	-4.3%	-7.4%	-55.5*	-14.8%	-9.8%	-3.4%
COc1ccc(-c2cc(CNc3nc(NC(C)C)nc4cc(-c5ccccc5)sc34)on2)cc1	·	-3.3%	·	·	6.7%[57.1 µM]	·	-14.6%
CCOC(=O)CSc1ccc2nnc(-c3cccs3)n2n1	0.4%	2.3%	-7.8%	-50.7*	-15.2%	-8.4%	-6.7%
CCC1(C2CCN(C(=O)c3ccc(C)cc3C)CC2)NC(=O)N(CCc2scnc2C)C1=O (stereo not given)	·	-3.2%	·	·	·	·	·
NC(=O)c1ccsc1NC(=O)COC(=O)c1nc(Cl)ccc1Cl	?	-0.1%	-2.0%	-52.7*	-23.0%	6.6%	-3.0%
Cc1ccc(NS(=O)(=O)c2cc3c(cc2N2CCC2)NC(=O)CC3)cc1C	-3.1%	·	·	·	·	·	·
N#Cc1c(SCC(=O)Nc2nc3ccccc3s2)sc2c(O)cc(=O)[nH]c12	?	1.4%	-27.0%	-78.3*	39.8µM*	17.8µM*	-3.0%
C=CCn1c(=O)[nH]c2nc3cc(N=CN(C)C)c(C)cc3nc2c1=O	?	3.5%	-3.9%	2.5	6.1%	-6.9%	·
O=[N+]([O-])c1ccc(S(=O)(=O)Nc2nc(-c3ccccc3)cs2)cc1	?	12.7%	-2.5%	0.4	1.5%	4.0%	·
CCC(CC)=NNc1ccc([N+](=O)[O-])cc1[N+](=O)[O-]	1.2%	-0.7%	2.5%	3.3	-3.1%	15.7%	·
CCCCCCCCC[n+]1cccc2c3ccccc3ccc21	0.7%	-15.1%	-0.7%	-17.7	2.3%	5.6%	·
O=S(=O)(c1ccccc1)c1nc(-c2ccco2)oc1N1CCCCCC1	0.7%	-8.1%	-1.0%	-52.8*	-21.2%	8.0%	-10.3%
COc1ccc(-c2coc3c(C(=O)NCCN(C)C)cccc23)c(C)c1	·	-6.6%	·	-6.0	-3.8%	·	·
O=C(Nc1sc2c(c1C(=O)O)CCC2)c1ccccc1Cl	0.6%	-3.4%	-2.8%	-59.3*	-20.2%	-3.8%	-8.1%
CCS(=O)(=O)N1Cc2ccccc2CC1C(=O)Nc1nnc(SCc2ccc(C#N)cc2)s1 (stereo not given)	30.2%	4.8%	-5.6%	-57.0*	?	-8.6%	4.7%
COC(=O)CC1=NN(c2ccc(OC)cc2)C(=O)/C1=C\c1ccc(Cl)cc1	?	-2.0%	-1.3%	-14.3	-16.2%	-16.0%	·
O=C(O)c1ccc(Nc2nc3ccccc3nc2NS(=O)(=O)c2cccs2)cc1	-19.6%	0.5%	-8.9%	?	0.3%	?	-8.0%
CCn1nc(C)c(CN2Cc3ccccc3OC(c3ccccc3OC)C2)c1C (stereo not given)	·	-1.7%	·	·	·	·	·
CS(=O)(=O)c1ccc(C(=O)Nc2nc(-c3ccco3)c(-c3ccco3)s2)cc1	·	-2.6%	-2.2%	-83.9*	44.7µM*	56.2µM*	3.6%
C#CCNC(=O)C1=C[C@@H](c2ccccc2)C[C@@H](OCc2ccc(CO)cc2)O1	9.8%	-0.8%	-1.4%	-13.0	11.5%	-10.1%	·
Cc1ccc(NC(=O)c2cccc(C(=O)Nc3ccc(C)cc3C(=O)O)c2)c(C(=O)O)c1	?	-6.5%	5.8%	-82.9*	-13.5%[11.6 µM]	?	2.8%
COc1cc(-c2cc(C)c3cccc(OC)c3n2)cc2c1OCCN(C(=O)CCn1nc(C)cc1C)C2	·	-0.4%	·	·	·	·	·
